In PubChem BioAssay (NCATS) one finds Potency data, which are given here for 14 molecules.

Inconclusive results are not listed. A call without a number means that no potency is given here. Calls of active or inactive are those of the source. The call rests on the fitted dose curve; in most records, active means well fitted cell-killing curve with a large enough effect; inconclusive means small, poorly fitted or top-dose-only effect; inactive means flat fitted curve, though single readings scatter.
Potency means the concentration at half of the fitted maximal effect.

A short description of this experiment: Cell Viability - LYMP2-026 (AID 989). Further: nearly all actives have a fitted effect of over 50% in size. The conditions noted are these: LYMP2-026 lymphoblastoid cell viability, qHTS; series mostly up to 92.2 µM. An excerpt:
NIH Chemical Genomics Center [NCGC]
NIH Molecular Libraries Screening Centers Network [MLSCN]
National Institutes of Environmental Health Sciences [NIEHS]
National Toxicology Program [NTP]
We have developed a 1536-well cell-based assay for quantitative high throughput screening (qHTS) against a number of cell lines to determine in vitro cytotoxicity of small molecules. This particular assay uses a human lymphoblastoid cell line (LYMP2-026) purchased from Coriell Institute for Medical Research.
NCGC Assay Protocol Summary:
The CellTiter-Glo luminescent cell viability assay (Promega) is a homogeneous method to measure the number of viable cells in culture. The end point readout of this assay is based on quantitation of intracellular ATP, an indicator of metabolic activity, using the luciferase reaction. Luciferase catalyzes the oxidation of beetle Luciferin to oxyluciferin and light in the presence of ATP. The luminescent signal is proportional to amount of ATP present.
Using the CellTiter-Glo luminescent cell viability assay, the amount of cellular ATP was measured in the lymphoblastoid cell line with complete culture medium following compound treatment for 24 hours. The assay was performed in opaque white Kalypsys 1536-well plates. In the screen, tetraoctylammonium bromide was used as positive control. Library compounds were measured for their ability to cause acute toxicity in the cell line, as reflected by a decrease in intracellular ATP levels, in a concentration-dependent manner. […] AC50 values were determined from concentration-response data modeled with the standard Hill equation.
qHTS protocol for CellTiter Glo lymphoblastoid cellular assay
[Step] [Parameter] [Value] [Description]
1. Reagent; 5 uL; 2500 lymphoblastoid cells/well
2. Time; 5 hr; 37 C incubation
4. Controls; 23 nL; Tetraoctylammonium bromide 6.4pM to 92 uM
5. Time; 24 hr; 37 C incubation
6. Reagent; 5 uL; CellTiter Glo reagent
7. Time; 30 min; Room Temperature
8. Detection; Luminescence; Viewlux plate reader
Keywords: cell viability, cytotoxicity, lymphoblastoid cell line, luminescence, NTPHTS, NTPHTS_NCGC, NIEHS, DSSTox, MLSMR, MLSCN, NIH Roadmap, qHTS, NCGC
A general note: Quantitative high-throughput screening tests each substance at several concentrations.
For the molecule `O=C1NC(=O)C(c2ccccc2)(c2ccccc2)N1`, the Potency result is “inactive”.

Regarding `CC(=O)O[C@]1(C(C)=O)CC[C@H]2[C@@H]3C=C(Cl)C4=CC(=O)[C@@H]5C[C@@H]5[C@]4(C)[C@H]3CC[C@@]21C`, the Potency entry was “inactive”.

On to `CCCCC1C(=O)N(c2ccccc2)N(c2ccccc2)C1=O`, for which the Potency result is “inactive”.

On to `CCCNC(=O)NS(=O)(=O)c1ccc(Cl)cc1`, for which the Potency entry was “inactive”.

`O=c1c(O)c(-c2ccc(O)cc2)oc2cc(O)cc(O)c12`: the Potency entry was “inactive”.

`CN(C)CCC(c1ccccc1)c1ccccn1` (centres undefined): the Potency result is “inactive”.

`CC1=C(/C=C/C(C)=C/C=C/C(C)=C/C(=O)Nc2ccc(O)cc2)C(C)(C)CCC1`: the Potency was 39.8 µM (active).

As to `CC(=O)c1ccc(S(=O)(=O)NC(=O)NC2CCCCC2)cc1`, the Potency entry is “inactive”.

On to `O=c1c(-c2ccc(O)cc2)coc2cc(O)ccc12`, for which the Potency result is “inactive”.

For the molecule `O=C(O)Cc1cccc2ccccc12`, the Potency result was “inactive”.

Regarding `O=c1[nH]cnc2c1ncn2[C@H]1CC[C@@H](CO)O1`, the Potency result was “inactive”.

Consider `CCn1cc(C(=O)O)c(=O)c2ccc(C)nc21`, for which the Potency result is “inactive”.

Consider `CC/C(=C(\c1ccccc1)c1ccc(OCCN(C)C)cc1)c1ccccc1`, for which the Potency is 50.1 µM (active).

With `O=C(O)c1cc(O)c2c(c1)C(=O)c1cccc(O)c1C2=O`, the Potency entry was “inactive”.
